For some assays here: Measured potencies and affinities stand elsewhere. The source made the active and inactive calls. No rule for the calls is given here.
Molecular target: Plasmodium falciparum protein kinase 6 (PK6, PF3D7_1337100) (UniProt Q8IDW1)
Test: PfPK6 kinase inhibitors, biochemical, TCAMS library (AID 1159586)
Settings: recombinant PfPK6, Kinase-Glo ATP depletion luminescence

Chain of Plasmodium falciparum protein kinase 6 (PK6, PF3D7_1337100) (Q8IDW1 1-305): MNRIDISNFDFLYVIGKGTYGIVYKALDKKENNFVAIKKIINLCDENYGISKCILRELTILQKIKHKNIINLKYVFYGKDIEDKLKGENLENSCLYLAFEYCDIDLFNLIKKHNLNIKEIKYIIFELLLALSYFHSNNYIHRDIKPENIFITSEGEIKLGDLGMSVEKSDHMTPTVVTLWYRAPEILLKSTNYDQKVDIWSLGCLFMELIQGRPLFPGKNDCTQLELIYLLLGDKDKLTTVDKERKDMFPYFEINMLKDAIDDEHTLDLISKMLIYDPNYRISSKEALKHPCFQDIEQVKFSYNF

Row | Structure (SMILES) | outcome
1 | Clc1ccc(-c2cc3c(NCc4ccncc4)nccc3s2)cc1 | inactive
2 | CCN(CC)CCN(Cc1ccc(-c2ccc(C(F)(F)F)cc2)cc1)C(=O)Cn1c(SCc2ccc(F)cc2)cc(=O)c2ccccc21 | inactive
3 | O=C(Nc1ccccc1)N(Cc1ccccc1-c1cccc(CNCCc2ccccc2)c1)C1CCN(Cc2ccccc2)CC1 | inactive
4 | Cc1ccccc1N1CCN(c2ccc(C(=O)Nc3ccccc3)cc2)CC1 | inactive
5 | CN1CCN(CCCN(Cc2cccc(-c3ccc(CNCc4ccc5c(c4)OCO5)cc3)c2)C(=O)CCC2CCCC2)CC1 | inactive
6 | Fc1ccc2nc(-c3cccc(-c4ccc(CNCc5ccccc5)cc4)c3)[nH]c2c1 | inactive
7 | COc1cc(Cl)c(C)cc1N(Cc1ccccc1-c1ccccc1)S(=O)(=O)c1ccc(C(F)(F)F)cc1 | inactive
8 | COc1cc(NCC(C)CNCc2cn(Cc3ccccc3)c3ccccc23)nc2ccccc12 (stereo not given) | inactive
9 | O=S(=O)(c1cccc(Br)c1)N1CCCCC(c2ccc(C(F)(F)F)cc2)=N1 | inactive
10 | COCc1nc(N)nc(N)c1-c1ccc(Cl)c(Cl)c1 | inactive
11 | O=C(NCCCCN1CCC(c2ccc3c(c2OCC2CC2)CCCC3)CC1)c1ccc(NC(=O)c2ccc(Cl)cc2)cc1 | inactive
12 | Cc1ccc(-c2nnc3c4ccccc4c(C)nn23)cc1S(=O)(=O)N1CCN(CCO)CC1 | inactive
13 | COc1ccc(Nc2nccc(N3CCC(NC(=O)Nc4cc(C)ccc4C)C3)n2)cc1 (stereo not given) | inactive
14 | O=c1ccc2ncc(Cl)c3c2n1CC3CN1CCC(NCc2cc3c(cn2)OCCO3)CC1 (stereo not given) | inactive
15 | CC(=O)c1sc(Cc2nc3ccccc3s2)nc1C | inactive
16 | CCN1CCN(c2ccc(Nc3ccnc4ccc(Br)cc34)cc2)CC1 | inactive
17 | O=C(NCC1Cc2cc(Oc3ccccc3)ccc2O1)c1ccc([N+](=O)[O-])o1 (stereo not given) | inactive
18 | CCN(CC)CCN(Cc1ccc(-c2ccc(C(F)(F)F)cc2)cc1)C(=O)c1ccc(-c2ccc(NC(=O)OC)cc2C)cc1 | inactive
19 | COc1ccc(CNCCc2cccs2)cc1-c1cccc(S(=O)(=O)NCCN2CCCC2)c1 | inactive
20 | O=C(Nc1ccc(-c2cccc(-c3nc4ccc(C(F)(F)F)cc4[nH]3)c2)cc1)Nc1ccc(Cl)c(Cl)c1 | inactive

Row | Structure (SMILES) | outcome
21 | CCN(CC)CCN(Cc1ccc(-c2ccc(C(F)(F)F)cc2)cc1)C(=O)Cn1c(CCC2CCCCC2)nc(=O)c2ccccc21 | inactive
22 | CC(Oc1ccc(NC(=O)c2cccs2)cc1)C(=O)c1ccc(Cl)cc1 (stereo not given) | inactive
23 | CC(=O)Nc1ccc(C(=O)Nc2ccc(-c3cccc(-c4nc5c(C)cccc5[nH]4)c3)cc2)cn1 | inactive
24 | COc1ccc(-c2ccc(CNC(=O)c3ccc(C#N)cc3)c(F)c2)cc1CN1CCCN(C)CC1 | inactive
25 | CC1CN(C(=O)c2sc3ccccc3c2Cl)CC(C)O1 (stereo not given) | inactive
26 | COc1ccc2nccc([C@@H](O)CN3CCC(NCc4ccc(OC)c(NC(C)=O)c4)CC3)c2c1 | inactive
27 | COc1ccc(Nc2nc(C)cc(NC3CCCC3)n2)cc1 | inactive
28 | COc1cc2nc(NCCc3ccccc3)nc(NCc3cc(C)no3)c2cc1OC | inactive
29 | c1ccc2c(C3CCN(CCCCOc4ccc5c(c4)CCN(C4CCC4)CC5)CC3)c[nH]c2c1 | inactive
30 | Cc1cc(N[C@@H](Cc2ccccc2)C(=O)NCCCOC(C)C)nc(NCC2CCCCC2)n1 | inactive
31 | COc1ccc(C(=O)CCC(=O)N(Cc2ccc(-c3ccc(CNCc4cccnc4)cn3)cc2)C2CCN(Cc3ccccc3)CC2)cc1F | inactive
32 | O=[N+]([O-])c1cc2c(cc1C=NNc1nc(Nc3ccccc3)nc(Nc3ccccc3)n1)OCO2 | inactive
33 | Cc1cccc2[nH]c(-c3cccc(-c4cccc(CN5CCN(c6ccncc6)CC5)c4)c3)nc12 | inactive
34 | CC(C)CCn1c(Sc2ccc(C#N)c([N+](=O)[O-])c2)nnc1-c1cccc(Cl)c1 | inactive
35 | O=C(Nc1ccc(-c2cccc(-c3nc4ccccc4[nH]3)c2)cc1)Nc1ccc(Cl)c(Cl)c1 | inactive
36 | O=C(/C=C/c1ccc(Cl)c(Cl)c1)NCCCCCCN1CCCN(C(=O)Nc2ccc(C(F)(F)F)cc2)CC1 | inactive
37 | O=C(N[C@@H](Cc1ccccc1)C(=O)NC1CCCc2ccccc21)c1ccc(O)c(-c2ccc(Cl)c(Cl)c2)c1 (stereo not given in full) | inactive
38 | CN(C(=O)c1snnc1-c1ccccc1)C1CCN(CCCCCNC(=O)/C=C/c2ccc(Cl)c(Cl)c2)CC1 | inactive
39 | CC(C)N1CCN(C(CN2CCN(CCCOc3ccccc3-c3ccccc3)CC2)c2ccc(F)cc2)CC1 (stereo not given) | inactive
40 | C=CCOC(=O)N1CCC(CNCc2cccc(-c3ccc(-c4nc5c(C)cccc5[nH]4)s3)c2)C1 (stereo not given) | inactive

Molecular target: Protein kinase 7 (PK7), Plasmodium falciparum 3D7 (PF3D7_0213400) (UniProt Q7YTF7)
Test: inhibition of Plasmodium PK7 catalytic activity – biochemical, TCAMS antimalarial set, Kinase-Glo luminescence (AID 1159587)
Settings: recombinant PfPK7, Kinase-Glo ATP depletion luminescence

Chain of Protein kinase 7 (PK7), Plasmodium falciparum 3D7 (PF3D7_0213400) (Q7YTF7 1-343): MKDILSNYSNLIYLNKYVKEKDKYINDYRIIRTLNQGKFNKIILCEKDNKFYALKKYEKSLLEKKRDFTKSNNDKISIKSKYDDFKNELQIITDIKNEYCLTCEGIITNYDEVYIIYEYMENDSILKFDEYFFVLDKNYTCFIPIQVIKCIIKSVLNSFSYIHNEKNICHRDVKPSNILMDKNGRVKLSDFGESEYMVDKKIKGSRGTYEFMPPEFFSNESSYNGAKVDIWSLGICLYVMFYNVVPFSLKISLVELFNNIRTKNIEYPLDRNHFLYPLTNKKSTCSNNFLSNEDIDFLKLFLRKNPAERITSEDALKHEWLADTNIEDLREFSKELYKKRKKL

Row | Structure (SMILES) | outcome
41 | Clc1ccc(-c2cc3c(NCc4ccncc4)nccc3s2)cc1 | inactive
42 | CCN(CC)CCN(Cc1ccc(-c2ccc(C(F)(F)F)cc2)cc1)C(=O)Cn1c(SCc2ccc(F)cc2)cc(=O)c2ccccc21 | inactive
43 | O=C(Nc1ccccc1)N(Cc1ccccc1-c1cccc(CNCCc2ccccc2)c1)C1CCN(Cc2ccccc2)CC1 | inactive
44 | Cc1ccccc1N1CCN(c2ccc(C(=O)Nc3ccccc3)cc2)CC1 | inactive
45 | CN1CCN(CCCN(Cc2cccc(-c3ccc(CNCc4ccc5c(c4)OCO5)cc3)c2)C(=O)CCC2CCCC2)CC1 | inactive
46 | Fc1ccc2nc(-c3cccc(-c4ccc(CNCc5ccccc5)cc4)c3)[nH]c2c1 | inactive
47 | COc1cc(Cl)c(C)cc1N(Cc1ccccc1-c1ccccc1)S(=O)(=O)c1ccc(C(F)(F)F)cc1 | inactive
48 | COc1cc(NCC(C)CNCc2cn(Cc3ccccc3)c3ccccc23)nc2ccccc12 (stereo not given) | inactive
49 | O=S(=O)(c1cccc(Br)c1)N1CCCCC(c2ccc(C(F)(F)F)cc2)=N1 | inactive
50 | COCc1nc(N)nc(N)c1-c1ccc(Cl)c(Cl)c1 | inactive
51 | O=C(NCCCCN1CCC(c2ccc3c(c2OCC2CC2)CCCC3)CC1)c1ccc(NC(=O)c2ccc(Cl)cc2)cc1 | inactive
52 | Cc1ccc(-c2nnc3c4ccccc4c(C)nn23)cc1S(=O)(=O)N1CCN(CCO)CC1 | inactive
53 | COc1ccc(Nc2nccc(N3CCC(NC(=O)Nc4cc(C)ccc4C)C3)n2)cc1 (stereo not given) | inactive
54 | O=c1ccc2ncc(Cl)c3c2n1CC3CN1CCC(NCc2cc3c(cn2)OCCO3)CC1 (stereo not given) | inactive
55 | CC(=O)c1sc(Cc2nc3ccccc3s2)nc1C | inactive
56 | CCN1CCN(c2ccc(Nc3ccnc4ccc(Br)cc34)cc2)CC1 | inactive
57 | O=C(NCC1Cc2cc(Oc3ccccc3)ccc2O1)c1ccc([N+](=O)[O-])o1 (stereo not given) | inactive
58 | CCN(CC)CCN(Cc1ccc(-c2ccc(C(F)(F)F)cc2)cc1)C(=O)c1ccc(-c2ccc(NC(=O)OC)cc2C)cc1 | inactive
59 | COc1ccc(CNCCc2cccs2)cc1-c1cccc(S(=O)(=O)NCCN2CCCC2)c1 | inactive
60 | O=C(Nc1ccc(-c2cccc(-c3nc4ccc(C(F)(F)F)cc4[nH]3)c2)cc1)Nc1ccc(Cl)c(Cl)c1 | inactive

Row | Structure (SMILES) | outcome
61 | CCN(CC)CCN(Cc1ccc(-c2ccc(C(F)(F)F)cc2)cc1)C(=O)Cn1c(CCC2CCCCC2)nc(=O)c2ccccc21 | inactive
62 | CC(Oc1ccc(NC(=O)c2cccs2)cc1)C(=O)c1ccc(Cl)cc1 (stereo not given) | inactive
63 | CC(=O)Nc1ccc(C(=O)Nc2ccc(-c3cccc(-c4nc5c(C)cccc5[nH]4)c3)cc2)cn1 | inactive
64 | COc1ccc(-c2ccc(CNC(=O)c3ccc(C#N)cc3)c(F)c2)cc1CN1CCCN(C)CC1 | inactive
65 | CC1CN(C(=O)c2sc3ccccc3c2Cl)CC(C)O1 (stereo not given) | inactive
66 | COc1ccc2nccc([C@@H](O)CN3CCC(NCc4ccc(OC)c(NC(C)=O)c4)CC3)c2c1 | inactive
67 | COc1ccc(Nc2nc(C)cc(NC3CCCC3)n2)cc1 | inactive
68 | COc1cc2nc(NCCc3ccccc3)nc(NCc3cc(C)no3)c2cc1OC | inactive
69 | c1ccc2c(C3CCN(CCCCOc4ccc5c(c4)CCN(C4CCC4)CC5)CC3)c[nH]c2c1 | inactive
70 | Cc1cc(N[C@@H](Cc2ccccc2)C(=O)NCCCOC(C)C)nc(NCC2CCCCC2)n1 | inactive
71 | COc1ccc(C(=O)CCC(=O)N(Cc2ccc(-c3ccc(CNCc4cccnc4)cn3)cc2)C2CCN(Cc3ccccc3)CC2)cc1F | inactive
72 | O=[N+]([O-])c1cc2c(cc1C=NNc1nc(Nc3ccccc3)nc(Nc3ccccc3)n1)OCO2 | inactive
73 | Cc1cccc2[nH]c(-c3cccc(-c4cccc(CN5CCN(c6ccncc6)CC5)c4)c3)nc12 | inactive
74 | CC(C)CCn1c(Sc2ccc(C#N)c([N+](=O)[O-])c2)nnc1-c1cccc(Cl)c1 | inactive
75 | O=C(Nc1ccc(-c2cccc(-c3nc4ccccc4[nH]3)c2)cc1)Nc1ccc(Cl)c(Cl)c1 | inactive
76 | O=C(/C=C/c1ccc(Cl)c(Cl)c1)NCCCCCCN1CCCN(C(=O)Nc2ccc(C(F)(F)F)cc2)CC1 | inactive
77 | O=C(N[C@@H](Cc1ccccc1)C(=O)NC1CCCc2ccccc21)c1ccc(O)c(-c2ccc(Cl)c(Cl)c2)c1 (stereo not given in full) | inactive
78 | CN(C(=O)c1snnc1-c1ccccc1)C1CCN(CCCCCNC(=O)/C=C/c2ccc(Cl)c(Cl)c2)CC1 | inactive
79 | CC(C)N1CCN(C(CN2CCN(CCCOc3ccccc3-c3ccccc3)CC2)c2ccc(F)cc2)CC1 (stereo not given) | inactive
80 | C=CCOC(=O)N1CCC(CNCc2cccc(-c3ccc(-c4nc5c(C)cccc5[nH]4)s3)c2)C1 (stereo not given) | inactive

Reference: PubChem BioAssay
